miR-122 sensor – blocks miR-122 activity in Huh7 sensor cells; Huh7 miR-122 Renilla luciferase sensor, 48 h; neutral wells = 0, positive control = 100; activation (reporter increase), % at 12.5 µM; hit rate 0.3% among 340,000;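 active = mean replicate activation score at least 90 and every replicate individually at or above 90; inconclusive = only one of the two criteria met; inactive = neither criterion met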;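 also: higher luciferase means less miR-122 activity so hits act as miR-122 inhibitors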
RAD52 anneal inh – blocks human RAD52 DNA annealing; recombinant RAD52 DNA annealing, FRET fluorescence; hit rate 0.46% among 360,000; inhibition, % at 18.7 µM; P43351;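 active = every replicate showing at least 50% inhibition; inconclusive = mean inhibition at least 50% but not in every replicate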
Target sequence (P43351 whole entry, looked up): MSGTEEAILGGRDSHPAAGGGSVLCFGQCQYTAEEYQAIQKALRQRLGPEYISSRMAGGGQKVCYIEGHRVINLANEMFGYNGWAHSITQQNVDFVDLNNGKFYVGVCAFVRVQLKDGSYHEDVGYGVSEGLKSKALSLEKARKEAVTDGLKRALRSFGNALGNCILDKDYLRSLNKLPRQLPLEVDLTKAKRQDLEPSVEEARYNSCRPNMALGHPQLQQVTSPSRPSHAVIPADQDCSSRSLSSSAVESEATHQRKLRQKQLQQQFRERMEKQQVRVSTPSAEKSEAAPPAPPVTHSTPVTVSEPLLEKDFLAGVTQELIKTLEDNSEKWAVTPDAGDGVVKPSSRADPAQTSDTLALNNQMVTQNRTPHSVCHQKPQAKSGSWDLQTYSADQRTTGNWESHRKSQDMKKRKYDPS
MLL AF4-AF9 inh – blocks AF4 peptide binding to human AF9; P42568; AlphaScreen, biotin-AF4 peptide binding to FLAG-AF9; inhibition, % at 10 µM; hit rate 0.47% among 350,000; AID 651704;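 active = every replicate reaching a set inhibition limit, whatever the replicate mean, cut at about 25% in these data; inconclusive = mean inhibition reaches that limit but some replicates miss it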;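 also: 0% = plate neutral control median and 100% = total signal loss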
NSD2 HMT inh – inhibitors of human histone methyltransferase NSD2. O96028. NSD2 peptide methylation, AlphaScreen, 120 min. inhibition, % at 12.5 µM. hit rate 0.54% among 310,000; in the data active = inhibition above about 50%
CASP6 VEID inh – caspase-6 (human) enzyme inhibition. P55212. purified caspase-6, Z-VEID-R110 cleavage fluorescence. inhibition, % at 12.5 µM. hit rate 0.53% among 350,000. AID 686996;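 active = mean inhibition across replicates at least about 35%, with every replicate also reaching that limit, limit read from the data; inconclusive = only one of the two criteria met; inactive = neither criterion met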;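 also: 0% = median of neutral control wells and 100% = no fluorescence left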
* marks the source's active call; other numbers are inactive results; [ ] = dose if it differs, or a comment. Hits are enriched below; roughly 1.5% of the tested compounds scored in any of these assays.

For O=C(C[C@@H]1CC[C@H]2[C@@H](COC[C@@H](O)CN2S(=O)(=O)c2ccccc2)O1)N1CCOCC1 the results were miR-122 sensor 0[16.7 µM], RAD52 anneal inh 4, MLL AF4-AF9 inh -11 and CASP6 VEID inh 1.
CN(Cc1ccccc1)S(=O)(=O)c1ccc(NC(=S)NC(=O)C2CCCCC2)cc1 was read as miR-122 sensor 125*, RAD52 anneal inh -5, MLL AF4-AF9 inh -6, NSD2 HMT inh -1 and CASP6 VEID inh -1.
O=C(Nc1ccc(F)cc1)N1CCCCN2[C@H](CO)[C@@H](c3ccc(-c4ccccc4F)cc3)[C@H]2C1 was read as miR-122 sensor 0[16.7 µM], RAD52 anneal inh 53*, MLL AF4-AF9 inh 10 and CASP6 VEID inh 0.
`COc1ccc(-c2cnc3c(c2)C(=O)N([C@@H](C)CO)C[C@@H](C)[C@H](CN(C)C(=O)Cc2cccnc2)O3)cc1` gave miR-122 sensor -5[16.7 µM], RAD52 anneal inh -8, MLL AF4-AF9 inh -4 and CASP6 VEID inh 6.
`Cc1cc(C(=O)Nc2cccc3c2O[C@@H](CN(C)CC2CCCCC2)[C@@H](C)CN([C@@H](C)CO)C3=O)n(C)n1` gave miR-122 sensor 94*[16.7 µM], RAD52 anneal inh 18, MLL AF4-AF9 inh -26 and CASP6 VEID inh 5.
`C/C(=N\Nc1ccc(C(=O)O)cc1)c1ccc(Br)cc1` gave miR-122 sensor 11, RAD52 anneal inh -15, MLL AF4-AF9 inh -3, NSD2 HMT inh 10 and CASP6 VEID inh 43*.
For COC(=O)CCCCCC(CCC(=O)OC)NC(C)=O (configuration not stated) the results were miR-122 sensor 238* and NSD2 HMT inh -2.
`CCc1ccc(S(=O)(=O)/N=C2\C=C(NS(=O)(=O)c3ccccc3)C(=O)c3ccccc32)cc1` gave miR-122 sensor 24, RAD52 anneal inh -22, MLL AF4-AF9 inh -1, NSD2 HMT inh 128* and CASP6 VEID inh 49*.
For Cc1[nH]c2ccccc2c1/C=N/Nc1ccccc1[N+](=O)[O-] the results were RAD52 anneal inh -1, MLL AF4-AF9 inh 50*, NSD2 HMT inh 3 and CASP6 VEID inh 11.
O=C(C1CCC(CNc2c(N3CCOCC3)c(=O)c2=O)CC1)N1CCN(c2ccccc2)CC1 (configuration not stated) was read as miR-122 sensor -10, RAD52 anneal inh -14, MLL AF4-AF9 inh 40* and CASP6 VEID inh 0.
Screening COc1ccc2c3c([nH]c2c1)[C@@H](CO)N(C(=O)c1ccc(F)cc1)CC31CCN(C(=O)CC2CC2)CC1 returned MLL AF4-AF9 inh 0.
Screening CCOc1ccccc1N(CC(=O)Nc1cccnc1)S(=O)(=O)c1ccc(C)cc1 returned miR-122 sensor 128*, RAD52 anneal inh -14, MLL AF4-AF9 inh 0, NSD2 HMT inh 2 and CASP6 VEID inh 1.
Screening CCCC(=O)Nc1ccc2c(c1)OC[C@H](C)N(C(=O)CN(C)C)C[C@@H](C)[C@@H](OC)CN(C)C2=O returned RAD52 anneal inh -10 and MLL AF4-AF9 inh -2.
For C[C@@H]1CCCCO[C@@H](CN(C)Cc2ccc3c(c2)OCO3)[C@H](C)CN([C@H](C)CO)C(=O)c2cc(NC(=O)Nc3ccc(C(F)(F)F)cc3)ccc2O1 the results were miR-122 sensor -34[16.7 µM], RAD52 anneal inh -12, MLL AF4-AF9 inh 9 and CASP6 VEID inh 0.
CN(C)CC#Cc1ccc([C@@H]2[C@@H](CO)N3CCCCN(C(=O)CN(C)C)C[C@H]23)cc1 was read as miR-122 sensor 14[16.7 µM], RAD52 anneal inh 61*, MLL AF4-AF9 inh 7 and CASP6 VEID inh 17.
For COc1ccc(CN(C)C[C@@H]2Oc3ccc(NS(=O)(=O)c4ccc(F)cc4)cc3C(=O)N([C@H](C)CO)C[C@@H]2C)cc1 the results were miR-122 sensor 3[16.7 µM], RAD52 anneal inh 3, MLL AF4-AF9 inh 2 and CASP6 VEID inh 1.
COc1ccc(N2CCN(C(=O)CCCC(=O)c3ccccc3)CC2)cc1 was read as miR-122 sensor 2, RAD52 anneal inh -12, MLL AF4-AF9 inh 9 and CASP6 VEID inh -3.
`Cc1noc(C)c1NC(=O)Nc1ccc2c(c1)CC(=O)N([C@H](C)CO)C[C@H](C)[C@@H](CN(C)Cc1ccc(-c3ccccc3)cc1)O2` gave miR-122 sensor -2[16.7 µM], RAD52 anneal inh 25, MLL AF4-AF9 inh 4 and CASP6 VEID inh 0.
For CN(C)c1ccc(C2C3CCCc4ccccc4C3=NN2C)cc1 (configuration not stated) the results were RAD52 anneal inh -9, MLL AF4-AF9 inh 30*, NSD2 HMT inh 10 and CASP6 VEID inh 1.
`O=C(CCOc1ccccc1)N1CCN(S(=O)(=O)c2ccccc2F)CC1` gave miR-122 sensor 7, RAD52 anneal inh -5, MLL AF4-AF9 inh -1, NSD2 HMT inh -2 and CASP6 VEID inh 48*.
O=C(C=Cc1ccco1)c1cc(Cl)ccc1O was read as miR-122 sensor -1, RAD52 anneal inh -15, MLL AF4-AF9 inh 3, NSD2 HMT inh 8 and CASP6 VEID inh 45*.
Screening O=C(Nc1c(-c2ccc3c(c2)OCO3)[nH][nH]c1=O)c1ccccc1 returned miR-122 sensor -4, RAD52 anneal inh -4, MLL AF4-AF9 inh -3 and CASP6 VEID inh 45*.
N#C/C(=C/c1ccc(O)c(O)c1)C(=O)NCc1ccc(Cl)cc1 was read as miR-122 sensor -7, RAD52 anneal inh -44, MLL AF4-AF9 inh 6, NSD2 HMT inh 78* and CASP6 VEID inh 35*.
`O=[N+]([O-])c1cc2ccccc2c(O)c1O` gave RAD52 anneal inh 5, MLL AF4-AF9 inh -1, NSD2 HMT inh 46 and CASP6 VEID inh 41*.
For Cc1ccc(C(=O)NCc2ccco2)cc1 the results were RAD52 anneal inh -23, MLL AF4-AF9 inh 1, NSD2 HMT inh 1 and CASP6 VEID inh -1.
`Cc1ccc(S(=O)(=O)NCCC(=O)Oc2ccc3ccc(=O)oc3c2)cc1` gave miR-122 sensor 237*, RAD52 anneal inh -8, MLL AF4-AF9 inh -3, NSD2 HMT inh 5 and CASP6 VEID inh 3.
`O=C(COC(=O)c1ccccc1OCc1ccccc1Cl)NC1CCS(=O)(=O)C1` (configuration not stated) gave miR-122 sensor -1, RAD52 anneal inh -7, MLL AF4-AF9 inh -5, NSD2 HMT inh 0 and CASP6 VEID inh 61*.
CO[C@H]1CN(C)C(=O)c2ccc(NC(C)=O)cc2OC[C@@H](C)N(C(=O)c2ccccc2F)C[C@H]1C was read as miR-122 sensor -19[16.7 µM].
For Cc1cccc(O)c1C the results were miR-122 sensor 2, RAD52 anneal inh -4, MLL AF4-AF9 inh -3 and CASP6 VEID inh -1.
CC(=O)c1ccc2c(c1)C1C=CCC1C(C(=O)O)N2 (configuration not stated) was read as miR-122 sensor -9, RAD52 anneal inh 1, MLL AF4-AF9 inh -12 and NSD2 HMT inh 128*.
Screening CN1CCN(c2ccc(CNC(=O)C3Cc4c(-c5ccc6c(c5)OCO6)ccnc4O3)cc2)CC1 (configuration not stated) returned miR-122 sensor -33, RAD52 anneal inh 25, MLL AF4-AF9 inh 8, NSD2 HMT inh 13 and CASP6 VEID inh 80*.
`O=C(NC(=S)NNS(=O)(=O)c1ccccc1)c1ccc([N+](=O)[O-])cc1` gave NSD2 HMT inh -1.

Screens deposited in PubChem by Broad Institute.
